Measurements as given in PubChem BioAssay AID651636 (Sanford-Burnham Center for Chemical Genomics, 2012).
About 3,000 (0.83%) of roughly 360,000 compounds were called active. Cut-off read from the data, not from the text of the source: active = inhibition above about 38%; inactive = the rest. Many of the other results were omitted from the sample, so actives are more common in it than they were.

These molecules were tested against G-protein coupled receptor 183 (Homo sapiens) (UniProt P32249) (assay: blockers of oxysterol-driven EBI2 arrestin signaling – cell-based, luminescence, 7a,25-OHC stimulation, uHTS, primary screen (AID 651636;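 note: enzyme fragment complementation signal reports receptor beta-arrestin coupling in cells; 0% = agonist plus DMSO wells and 100% = wells without agonist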)). Details: EBI2 beta-arrestin recruitment, 7a,25-OHC stimulated, at 5 µM, hits give high values.
G-protein coupled receptor 183 (Homo sapiens), sequence (P32249 whole entry, looked up, the tested form may be a part): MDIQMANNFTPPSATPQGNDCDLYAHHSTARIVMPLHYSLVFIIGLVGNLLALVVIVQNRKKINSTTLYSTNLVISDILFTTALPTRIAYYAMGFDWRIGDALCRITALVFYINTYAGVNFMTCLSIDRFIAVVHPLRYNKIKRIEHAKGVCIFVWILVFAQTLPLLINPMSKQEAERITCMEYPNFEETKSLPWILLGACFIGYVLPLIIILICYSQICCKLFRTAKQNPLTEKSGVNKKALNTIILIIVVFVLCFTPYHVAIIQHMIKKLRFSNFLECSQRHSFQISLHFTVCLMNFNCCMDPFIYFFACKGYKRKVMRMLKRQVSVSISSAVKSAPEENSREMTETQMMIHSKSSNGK

inhibition, active:
O=[N+]([O-])c1c(NCCO)cc(Sc2nc3ccccc3s2)c2nonc12 51.4%
O=C1/C(=C\c2ccc([N+](=O)[O-])cc2)CS(=O)(=O)C/C1=C/c1ccc([N+](=O)[O-])cc1 50.3%
O=c1[nH]c(CN2CCN(S(=O)(=O)c3ccc4c(c3)OCCO4)CC2)nc2sc3c(c12)CCCC3 38.3%
CC(C)Cn1c(N2CCN(C(=O)/C=C/c3ccccc3)CC2)nc2ccccc21 59.1%
Cc1cc(C)c(C#N)c(SCc2[nH]nc3c2C(c2ccccc2)C(C#N)=C(N)O3)n1 (stereo not drawn) 63.3%
Cc1ccc(SCC(=O)N2CCN(c3ccc(F)cc3)CC2)cc1 62.9%
O=C(COc1ccc(Cl)cc1)N1CCN(S(=O)(=O)c2ccc(Cl)cc2)CC1 89.2%
COc1cc(/C=C(\C#N)C(=O)Nc2ccc3ccccc3c2)c([N+](=O)[O-])cc1OC 49.6%
O=C(CC(c1ccccc1)c1ccccc1)NCC(O)c1ccc([N+](=O)[O-])cc1 (stereo not drawn) 68.3%
Cc1ccc2oc(=O)c3cnn(CC(=O)N(Cc4ccco4)C4CCCCC4)c3c2c1 86.2%
Oc1ccc2ccccc2c1N=Nc1nccs1 58.9%
COc1ccc(C(C(=O)NC2CCCCC2)N(C(=O)c2snc(C(N)=O)c2N)c2ccccc2OC)cc1 (stereo not drawn) 48.7%
CCN(CC(=O)NCc1cccs1)C(=O)/C=C/c1ccc(C)cc1 92%
COc1ccc(OCC(=O)N2CCN(C(=O)c3cccs3)CC2)cc1 49.9%
O=C(NCCCc1ccccc1)C1CCC(=O)N(CCc2ccc(Cl)cc2)C1 (stereo not drawn) 63.7%
CCOC(=O)N1CCN(C(=O)COc2ccc(Cl)cc2C)CC1 63.5%
COc1cccc(NC(=O)Cn2c3ccc(F)cc3c3nc4n(c(=O)c32)CCS4)c1 80.8%
Cc1cc(C)cc(Oc2nc3c(C)cccn3c(=O)c2/C=C(\C#N)C(=O)NC2CCS(=O)(=O)C2)c1 (stereo not drawn) 50.3%

inhibition, inactive:
O=C(NCCc1ccccc1)Oc1ccc(Cl)cc1 -9.27%
Cc1ccccc1C(CC(=O)c1cccs1)C(C#N)C#N (stereo not drawn) -15.3%
O=C(COc1ccccc1)Nc1ccc(N2CCN(C(=O)c3cccs3)CC2)cc1 3.87%
CCN1CCN(c2ccc([N+](=O)[O-])cc2C(=O)c2ccc(Cl)cc2)CC1 8.05%
COc1cc2c(cc1OC)CC1(CCCCC1)N=C2 7.31%
COC(=O)c1ccc(/C=N/N2C(C)CCCC2C)cc1 (stereo not drawn) -2.67%
CCc1ccccc1NC(=O)NCCN1CCCCC1 4.39%
N=C1C(=O)OCC1c1ccccc1NC(=O)CN1CCCCC1 (stereo not drawn) -2.7%
Cc1c(NC(=O)CN2C(=O)C(=O)N(Cc3ccccc3)C2=O)c(=O)n(-c2ccccc2)n1C 0.531%
CCN(CC)S(=O)(=O)c1cccc(C(=O)NCC(=O)OCC(=O)NCc2ccccc2)c1 -10.4%
C=CCOc1c(CNn2cn[nH]c2=S)cccc1OC -9.2%
CC1CCN(S(=O)(=O)c2ccc(NC(=O)C3CC(=O)N(c4ccccc4)C3)cc2)CC1 (stereo not drawn) 38%
Cc1cc(C)cc(NC(=O)NC2CCN(CC(=O)Nc3cccc(Cl)c3C)CC2)c1 18.1%
O=C(CSc1nnnn1C1CCCC1)Nc1ccc2c(c1)OCCO2 0.834%
O=C(NCCS(=O)(=O)N1CCN(c2ccc(F)cc2)CC1)c1ccc2c(c1)OCO2 5.18%
OC[C@@H]1CN(Cc2ccncc2)C[C@H](n2cnc3c(N4CCN(c5ccccc5)CC4)ncnc32)O1 13.5%
CCCc1ccc(OCC(O)CN2CCN(C(=O)OCC)CC2)cc1 (stereo not drawn) 22.6%
COc1ccccc1N1CCN(C(=O)Cn2nnc(-c3cccs3)n2)CC1 -14.3%
COCCCN(C(=O)Cn1ncc2c(=O)oc3ccc(C)cc3c21)C(C)c1ccncc1 (stereo not drawn) -3.25%
CCOC(=O)C1(O)CC(C)=NN1C(=O)c1cccc(Br)c1 (stereo not drawn) -21.3%
COc1ccccc1-n1c(=S)[nH]c2c(sc(=S)n2-c2ccc(C)cc2C)c1=O 0.762%
COc1cccc(NC(=O)CS(=O)(=O)c2cn(CC(=O)N3CCOCC3)c3ccccc23)c1 3.35%
CCCc1[nH]nc2c1C(c1ccc(Br)s1)C(C#N)=C(N)O2 (stereo not drawn) -18.9%
Cc1cnc(CN(C)C(=O)CC2C(=O)NCCN2Cc2cccc(F)c2F)[nH]1 (stereo not drawn) -7.04%
CC1(c2nnc(Cc3ccccc3)o2)CC(c2ccccc2F)=NO1 (stereo not drawn) -4.25%
COc1ccc(NC(=S)N2N=CCC2c2ccccc2)cc1 (stereo not drawn) 3.93%
Cc1ccc(-n2c(CNc3ccc(F)cc3)nnc2SCC(=O)N2CCOCC2)cc1 7.68%
CN(CC(=O)Nc1ccc(OC(F)F)cc1)S(=O)(=O)/C=C/c1ccccc1 1.52%
COc1ccc(/C=C/C(=O)NC(=S)N2CCCC(C(N)=O)C2)cc1 (stereo not drawn) -8.77%
Cc1cccc(C(=O)NNC(=O)CSc2nnc(C(C)C)n2C)c1 2.91%
CNC(=O)C1CC(=O)N(c2ccc(OCC(=O)Nc3ccccc3C)cc2)C1 (stereo not drawn) 2.34%
Cn1c(N)c(C(=O)COC(=O)C23CC4CC(CC(C4)C2)C3)c(=O)n(C)c1=O -6.77%
O=C1/C(=C\c2ccc(O)cc2)CCC1CNc1ccc(Cl)cc1 (stereo not drawn) 20.4%
Cc1c(C(=O)N2CCN(c3ccc(F)cc3)CC2)oc2c1C(=O)CCC2 -8.48%
Cc1c(C)c2ccc(OCC(=O)N3CCN(c4cccc(Cl)c4)CC3)cc2oc1=O 11.5%
CCOC(=O)C1CCN(C(=O)Nc2ccc(C)c(Cl)c2)CC1 8.32%
CC1(C)OC(=O)C2=C(C[C@@H](C3CCCC3)O[C@@H]2c2ccc(Cl)cc2)O1 -3.37%
NC(=O)C1(N2CCCCC2)CCN(C(=O)c2ccc(C#Cc3ccccc3)o2)CC1 -2.84%
CCN(C(=O)CSc1ncnc2sccc12)c1c(N)n(Cc2ccccc2)c(=O)[nH]c1=O -7.44%
CCc1ccccc1NC(=S)Nc1cc(OC)c(NC(=O)C(C)C)cc1OC -4.78%
Cc1ccc(NS(=O)(=O)c2ccc3c(c2)NC(=O)CO3)cc1 -3%
CCCOC(=O)c1c(NC(=O)c2cnn3c2NC(c2ccccc2)CC3C(F)(F)F)sc2c1CCCC2 (stereo not drawn) -7.48%
O=S(=O)(Nc1cccc(-n2cnnn2)c1)c1cnc(Cl)c(Cl)c1 -8.42%
Cc1ccc(NC(=O)C(C)Sc2nnc(C3CC3)n2C2CC2)cc1S(=O)(=O)N1CCOCC1 (stereo not drawn) 6.91%
O=C(c1ccc(OC2CCN(C(=O)c3cccnc3)CC2)cc1)N1CCCCCC1 -4.37%
CC(Oc1ccc(F)cc1)C(=O)N1CCN(c2ncccn2)CC1 (stereo not drawn) -0.409%
O=C(NCN1CCN(CCO)CC1)c1cnccn1 -9.7%
CCN(CC)c1ccc(S(=O)(=O)N2CCCCC2)cc1NC(=O)C1=COCCO1 1.67%
N#CC1=C(SCc2ccc(C#N)cc2)N=C(N)C(c2nc(-c3ccccc3)cs2)C12CCCCC2 (stereo not drawn) 15.1%
CCCc1cc(=O)[nH]c(SCc2ccc(C#N)cc2)n1 -20.6%
CN1CCN(C(=O)c2ccc(-c3cc4nc(NCc5cccnc5)n(C)c(=O)c4s3)cc2)CC1 -2.23%
CC(=O)C[C@@H]1OC[C@H](CO)N1S(=O)(=O)c1ccc(C)cc1 3.35%
COc1ccc(S(=O)(=O)N(C)C[C@H]2Oc3c(NC(=O)Nc4ccc5c(c4)OCO5)cccc3C(=O)N([C@H](C)CO)C[C@@H]2C)cc1 5.07%
O=C(NCCN1CCOC1=O)C1CCC(=O)N(CCc2ccc(Cl)cc2)C1 (stereo not drawn) 5.95%
COc1cccc(NC(=O)Cn2cnc3sc(C)c(S(=O)(=O)N4CCN(C)CC4)c3c2=O)c1 -9.02%
COc1ccc(C2Nc3ccccc3C(=O)N2c2ccc(Cl)cc2)cc1Cn1cc([N+](=O)[O-])cn1 (stereo not drawn) 4.76%
CCN(CC)S(=O)(=O)c1ccc(Cl)c(C(=O)NC(C)C(c2cccs2)N2CCCC2)c1 (stereo not drawn) -5.7%
Cc1ccc2oc(=O)c3cnn(CC(=O)N4CCN(c5ccccn5)CC4)c3c2c1 14.3%
CCn1c(N)c(Br)c(=O)[nH]c1=O -5.96%
COc1ccc(CCNC(=O)CCn2c(=O)c3ccccc3n(CC(=O)NCC3CCCO3)c2=O)cc1OC (stereo not drawn) -15.5%
COc1cc2c(cc1NC(=O)CN1CCN(S(=O)(=O)c3ccc(F)cc3)CC1)oc1ccccc12 3.04%
COc1ccc(C(C#N)=C2C=CC(=NO)c3ccccc32)cc1 17.2%
Cc1cc(C(=O)N2CCN(c3ccccn3)CC2)c(C)o1 -3.6%
Cn1c(=O)c(=O)n(C)c2cc(S(=O)(=O)CCC(=O)N3CCCCC3)ccc21 -3.96%
OCCC#Cc1ccc(N2C(c3ccsc3)=Cc3ccc(F)cc3C2c2c[nH]c3ccccc23)cc1 (stereo not drawn) 10.6%
C=C1CCN([C@@H](Cc2ccccc2)C(=O)N2CCOCC2)S(=O)(=O)c2ccccc21 5.72%
COc1ccc([C@H]2CC(=O)C=C(c3ccc(CO)cc3)C2)cc1 29.6%
COc1ccc(N2CCN(C(=O)COc3ccc4c(C)cc(=O)oc4c3)CC2)cc1 -7.37%
COc1ccc(S(=O)(=O)N2CCCCC2)cc1NC(=O)c1cc([N+](=O)[O-])ccc1N1CCOCC1 15.7%
Cc1cc2nc3n(c2cc1C)CC1CC(C(=O)NCCC(C)C)N(C)C31 (stereo not drawn) 6.24%
COc1ccc(NC(=O)CCNS(=O)(=O)c2ccc3c(c2)c(=O)n(C)c(=O)n3C)cc1OC -1.47%
COc1ccc(CN2C(=O)CN=C2Nc2ccc(C)cc2C)cc1 -8.98%
O=C(CCNS(=O)(=O)c1ccccc1)NCCCc1ccccc1 -0.453%
O=C(Cc1ccccc1Cl)N1CCN(c2ccccn2)CC1 7.34%
CC(C)CCN1CCN(C/C=C/c2ccco2)CC1CCO (stereo not drawn) 2.4%
